This is an account of results in PubChem BioAssay AID488969 (Vanderbilt High Throughput Screening Facility, 2010).

The structures appear in SMILES notation. Over roughly 110,000 compounds, “z-score” has its median near -0.1; the highest 2% begin near 2. This is one part of a sample in which the highest values are shown more often than they occur. Active and inactive are the calls of the source.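 How the source made its calls: active means z-score in the third read window above 3 or below -3; inactive means the rest.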

The target in this assay is Metabotropic glutamate receptor 8 (Rattus norvegicus) (UniProt P70579). The assay is described as follows: mGluR8 Gi/Go-coupled signaling modulation – cell-based, rat, thallium flux, HTS, primary screen (AID 488969). The settings on record: HEK293 rat mGluR8, GIRK (G protein-gated inwardly rectifying potassium channel) thallium flux, FluoZin2; at 10 µM; stronger effect = higher value; submaximal glutamate (EC20) added with thallium.
Metabotropic glutamate receptor 8 (Rattus norvegicus), sequence (P70579 whole entry, looked up): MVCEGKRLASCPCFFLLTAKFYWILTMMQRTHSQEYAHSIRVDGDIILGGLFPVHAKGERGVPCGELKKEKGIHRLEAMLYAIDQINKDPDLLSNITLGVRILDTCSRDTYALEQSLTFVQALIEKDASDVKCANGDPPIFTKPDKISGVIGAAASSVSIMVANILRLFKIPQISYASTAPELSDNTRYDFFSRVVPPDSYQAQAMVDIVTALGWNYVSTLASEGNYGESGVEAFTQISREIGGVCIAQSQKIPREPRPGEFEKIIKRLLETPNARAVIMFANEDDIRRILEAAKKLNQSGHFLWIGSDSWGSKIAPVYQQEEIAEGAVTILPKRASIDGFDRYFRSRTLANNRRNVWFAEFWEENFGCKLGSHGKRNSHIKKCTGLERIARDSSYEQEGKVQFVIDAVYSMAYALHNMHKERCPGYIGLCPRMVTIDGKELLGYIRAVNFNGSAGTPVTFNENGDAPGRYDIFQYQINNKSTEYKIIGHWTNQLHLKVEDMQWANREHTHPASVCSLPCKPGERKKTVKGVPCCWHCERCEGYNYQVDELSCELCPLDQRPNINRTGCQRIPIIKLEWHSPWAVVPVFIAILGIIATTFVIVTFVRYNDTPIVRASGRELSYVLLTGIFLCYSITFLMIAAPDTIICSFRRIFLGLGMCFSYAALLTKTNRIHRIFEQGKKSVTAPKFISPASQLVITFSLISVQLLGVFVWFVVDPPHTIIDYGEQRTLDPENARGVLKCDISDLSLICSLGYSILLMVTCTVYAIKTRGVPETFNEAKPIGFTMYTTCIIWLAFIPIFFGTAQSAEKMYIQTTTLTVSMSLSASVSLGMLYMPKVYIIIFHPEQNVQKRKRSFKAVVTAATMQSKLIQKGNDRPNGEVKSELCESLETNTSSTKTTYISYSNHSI
`O=C(NC(C(=O)O)c1ccccc1)c1ccc(S(=O)(=O)N2CCOCC2)cc1` (centres undefined) gave a z-score of -0.0595.
On to `CC(C)CC(=O)NC(=S)NNC(=O)c1ccc([N+](=O)[O-])cc1`, for which the z-score was 0.187.
In turn, `CCOC(=O)N1CCN(/C=C(\C#N)c2nc3ccccc3s2)CC1` displayed a z-score of 1.73.
On to `CCCOc1ccc(C(C(=O)OCCN(CC)CC)c2ccccc2)cc1` (centres undefined), for which the z-score is 2.43.
Turning to `CCCCOC(=O)Nc1ccc(C(N)=O)cc1`, the z-score was 0.507.
To `CCOC(=O)c1c(C(F)(F)F)nc2ncccn12` belongs -0.534; to `CC(C)OC(=O)c1c(N)sc2c1CCCC2`, 2.03.
To `Cn1c(CNC(=O)c2ccc(Cl)cc2)nnc1SCC(=O)Nc1sc2c(c1C#N)CCCC2` belongs 0.356.
To `O=C(CSc1ccc(-c2ccc(F)cc2)nn1)N1CCN(c2ccccc2)CC1` belongs -0.139; to `CC(Sc1nc(-c2ccccc2)cc(C(F)(F)F)n1)C(=O)N1CCOCC1` (centres undefined), -0.153; to `CCNc1nc(NC(C)CC)nc(Oc2ccc(=O)[nH]n2)n1` (centres undefined), -0.162.
On to `CCOC(=O)c1cc(NC(=O)N(C(C)C)C(C)C)c(C)nc1C`, for which the z-score is 0.0304.
To `CSc1nc(Sc2cccc(Cl)c2)c2ccccc2n1` belongs 0.093.
For the compound `CC(C)(C)C(=O)NC1(C(F)(F)F)N=C2SCCN2C1=O` (centres undefined), the z-score was -0.137.
To `OCc1nc2ccccc2n1C/C=C/c1ccccc1` belongs 0.00864; to `Cc1cc(C)cc(NS(=O)(=O)c2ccc3[nH]c(=O)[nH]c3c2)c1`, 0.711.
To `Cn1c(=O)c2c(ncn2CC(=O)Nc2ccccc2)n(C)c1=O` belongs 0.318; to `CCOC(=O)Cc1csc(NC(=O)c2cccc(OC)c2)n1`, 0.0443.
In turn, `CN(C)c1ccc(CN(C(=O)COc2ccccc2)C2CCS(=O)(=O)C2)cc1` (centres undefined) gave a z-score of -0.709.
Consider `CNCCCOc1ccc(C(C)(C)c2ccccc2)cc1`, for which the z-score was 0.32.
As for `COC(=O)c1cc(Cl)c(NC(=O)/C=C/c2ccc(Cl)cc2)cc1OC`, the z-score was -0.0302.
`Cc1cc(=O)c2ccccc2[nH]1` yielded a z-score of 0.0595.
`CN(C(=O)c1ccccn1)c1nnc(-c2ccncc2)s1` had a z-score of -0.931.
`COc1cc(OC)c(-c2cc(C(=O)O)ccc2OC)c(OC)c1`: the z-score turned out to be -0.305.
In the case of `CCOC(=O)C1CCCN(C(=O)c2ccccc2SCCOC)C1` (centres undefined), the z-score is 0.188.
Turning to `C=CCn1c(=S)[nH]c2ccccc2c1=O`, the z-score was 13.6 (active).
To `CC1(C)CC(=O)c2sc(NC(=O)CN3CCOCC3)nc2C1` belongs 0.431; to `COc1cc(NC(=O)C2CCCO2)c(OC)cc1Cl` (centres undefined), -0.106.
Turning to `CCOC(=O)c1cc(OC(=O)c2cccnc2)n(-c2ccccc2)n1`, the z-score turned out to be -0.265.
Consider `O=C(CCl)c1ccc(Cc2ncc(C(F)(F)F)cc2Cl)s1`, for which the z-score is -0.0387.
To `COc1ccc(Br)cc1CNC(=O)C1CCN(S(=O)(=O)N2CCCCC2)CC1` belongs -0.52; to `Cc1ccc(OCC(=O)Nc2cc(S(=O)(=O)N3CCCCC3)ccc2C)c([N+](=O)[O-])n1`, -0.377; to `Cc1ccc(C)c(NC(=S)NNC(=O)c2csc3c2CCCC3)c1`, 7.26 (active).
To `COc1ccc(OC)c(NC(=O)CSc2nc(C)cs2)c1` belongs 0.389; to `CCC(c1nnnn1Cc1ccc(OC)cc1)N(CCCO)Cc1cc2cc3c(cc2[nH]c1=O)OCO3` (centres undefined), 5.57 (active).
With `COc1cccc(C2C(C#N)=C(N)Oc3c2oc(CO)cc3=O)c1` (centres undefined), the z-score was -1.28.
To `FC(F)Oc1ccc(NC(=S)NCc2ccccc2)cc1` belongs 1.51; to `CCN(C(=O)CCN1C(=O)c2ccccc2C1=O)C1CCCCC1`, 0.156.
As for `Cc1cc(C)cc(C(=O)n2cnnc2N)c1`, the z-score was -0.0618.
`CSc1nc(N2CCOCC2)c2c(c1C#N)CC(C)(C)OC2` had a z-score of 2.16.
To `CCCCn1ccnc1C(=O)c1cc(S(=O)(=O)N2CCOCC2)ccc1C` belongs -0.0858.
`COC(=O)C(NC(=O)c1ccccc1Cl)(Nc1ncc(S(=O)(=O)c2ccc([N+](=O)[O-])cc2)s1)C(F)(F)F` (centres undefined) returned a z-score of -0.242.
The compound `CC1CCc2nc(NC(=O)Nc3ccc4c(c3)OCO4)sc2C1` (centres undefined) had a z-score of -0.337.
`CCCC(=O)Nc1nc2ccc(S(=O)(=O)N3CCCCC3)cc2s1`: the z-score was -0.273.
To `C=CCNC(=O)CC(C)C(CCCCC)C(=O)O` (centres undefined) belongs -0.15.
Compound `O=c1ccc2cc(S(=O)(=O)Nc3ccc(F)cc3)ccc2o1` gave a z-score of -0.226.
To `CCS(=O)(=O)N1CCN(C(=O)COc2ccc(-c3ccccc3)cc2)CC1` belongs -0.0325.
To `CCOC(=O)C1CCCN(C(=O)CSc2nccn2C)C1` (centres undefined) belongs 2.87.
The compound `C=CCN1C(=O)/C(=C2/Sc3ccccc3N2CCCS(=O)(=O)O)SC1=S` came in with a z-score of -0.352.
In turn, `Cc1csc(NC(=O)C2CCCN(S(=O)(=O)c3cnc[nH]3)C2)n1` (centres undefined) showed a z-score of 0.36.
`C/C(=N\NC(=O)c1c(Cl)c(C)nn1C)c1cccc(NC(=O)COc2ccccc2)c1` had a z-score of -0.103.
On to `COc1ccc(C(C[N+](=O)[O-])c2c(C)[nH]c3ccccc23)cc1OC` (centres undefined), for which the z-score is -2.31.
To `CCOC(=O)C1=C(C)NC2=C(C(=O)CC(c3ccc(OC)c(OC)c3)C2)C1c1ccc(C)o1` (centres undefined) belongs 4.89 (active); to `CCCNC(=O)COC(=O)c1cc(SC)ccc1Cl`, 0.561.
To `CC(C)(C)c1ccc(-c2nc(-c3ccncc3)no2)cc1` belongs -0.17; to `COc1ccc(/C=C/C(=O)NCc2c(C)nn(C)c2C)cc1COc1ccc(Br)cc1`, -0.131.
Compound `C=CCOc1ccc(CNn2c(C)n[nH]c2=S)cc1OC` returned a z-score of 0.17.
To `CNC(=O)C1=C(C)Nc2nc3ccccc3n2C1c1cccc(OC)c1` (centres undefined) belongs -0.775; to `CCc1ccc(-c2cc(C(=O)NN3CCOCC3)c3ccccc3n2)cc1`, -0.195; to `Cc1nn(CC(=O)NCc2cccc3ccccc23)c(=O)c2ccccc12`, -0.0519.
As to `O=C(Cc1csc(Nc2nc(=S)[nH]c3ccccc23)n1)NCc1ccccc1Cl`, the z-score is 3.83 (active).
To `CC(=O)N(/N=C1\Sc2ccccc2C1=O)c1ccc(C)cc1C` belongs -0.638.
In the case of `CCOCCCNCC(=O)NC1(C)C2CCC(C2)C1(C)C` (centres undefined), the z-score is -0.581.
For `CCOC(=O)CNC(=O)CSc1nc(N(C)C)nc(N2CCOCC2)n1`, the z-score amounted to -0.116.
To `CS(=O)(=O)c1ccc2nc(NC(=O)Nc3ccc(Cl)c(Cl)c3)sc2c1` belongs 3.23 (active); to `COc1ccccc1NC(=O)c1cccnc1`, 0.226.
`COc1cccc(C2=NOC(C(=O)Nc3ccccc3SC)C2)c1` (centres undefined) had a z-score of -0.115.
Consider `CCNC(=S)Nc1scc(-c2ccccc2)c1C(=O)OCC`, for which the z-score was 6.92 (active).
As to `Cc1cccc(-n2cc[nH]c2=S)c1`, the z-score was 0.0616.
The compound `Cc1ccc(C(=O)CSc2nnc(COc3ccc(C#N)cc3)n2-c2ccccc2)cc1` displayed a z-score of 0.655.
To `CC1(C)Cc2[nH]c(=O)c(C#N)cc2CS1` belongs 0.0257.
To `Cn1nc(CC(=O)Nc2cccc3ncccc23)c2ccccc2c1=O` belongs 2.01; to `CCC(C)Nc1nc(CN2CCOCC2)nc2sc3c(c12)CCC3` (centres undefined), -0.57.
To `Cc1cc(C)n(-c2ccc(Cl)c(C(=O)Nc3cc(C(F)(F)F)ccc3Cl)n2)n1` belongs 0.25; to `CCOCCCNC(=O)CCCOc1ccccc1`, 0.0157.
The compound `CCOC(=O)CN1C(=O)C2(OCCCO2)c2ccccc21` returned a z-score of -0.0349.
For `CCOc1ccc(NC(=O)Nc2cccs2)cc1`, the z-score was 2.37.
For the compound `Cc1ccc(OCC(=O)NC(=S)Nc2cccc(C)n2)cc1`, the z-score was determined as 1.99.
The compound `Nc1nc(NCc2ccccc2)nc(NCc2ccccc2)c1[N+](=O)[O-]` had a z-score of -0.14.
In turn, `CC1CCC(NC(=O)Cn2c(=O)[nH]c3ccsc3c2=O)CC1` (centres undefined) had a z-score of -0.274.
In the case of `c1coc(Cn2c(SCc3nc4ccccc4[nH]3)nnc2-c2cccs2)c1`, the z-score amounted to -0.59.
In turn, `CC(c1ccccc1)n1c(-c2ccncc2)n[nH]c1=S` (centres undefined) yielded a z-score of 0.000563.
`CCC(C)c1ccc(NC(=S)Nc2ccc(OC)cc2)cc1` (centres undefined) gave a z-score of 0.436.
To `O=C(Nc1cc(Cl)ccc1Oc1ccccc1)c1ccccc1F` belongs 3.37 (active); to `NC(=O)COC(=O)c1cc(S(=O)(=O)N2CCOCC2)ccc1N1CCCCC1`, -0.0501; to `COc1ccc(S(=O)(=O)N2CCN(C(=O)c3ccco3)CC2)cc1OC`, -0.51.
Consider `N#Cc1c(N)nc(SCc2ccccc2)c(C#N)c1-c1ccco1`, for which the z-score was 11.4 (active).
To `Cc1ccc(OCC(O)CN2C(=O)NC(C)(C)C2=O)cc1` (centres undefined) belongs -0.38; to `Cc1ccc(S(=O)(=O)N2CCCC2C(=O)Nc2cc(C)on2)cc1` (centres undefined), 0.4.
To `CC(=O)c1c(C)[nH]c(C(=O)CSc2nnc(-c3ccccc3)o2)c1C` belongs -0.229; to `Oc1ccccc1CNc1ccc(Br)cn1`, 5.86 (active).
`COc1ccc(OC)c(NC(=O)CSc2nnc(Cn3nnc4ccccc43)n2C)c1` had a z-score of -0.116.
As to `CCN1C(=O)CC(N2CCC(Cc3ccccc3)CC2)C1=O` (centres undefined), the z-score came out at -0.239.
To `Cc1ccccc1CSCC(=O)Nc1c(C)n(C)n(-c2ccccc2)c1=O` belongs -0.0609; to `COc1nc(NCCc2ccc(OC)c(OC)c2)nc(OC)n1`, -0.163; to `CCN(CC)c1ccc2cc(-c3nnc(-c4ccc(Br)cc4)o3)c(=O)oc2c1`, -4 (active).
To `S=C(NCCN1CCOCC1)Nc1ccc(Cl)cc1` belongs -0.102; to `CCc1ccc(NC(=S)NNC(=O)c2ccccc2OC(F)F)cc1`, 3.63 (active); to `CCOC(=O)c1cnc2c(C)c(C)ccc2c1Nc1ccc(S(=O)(=O)Nc2ncccn2)cc1`, -0.177.
The compound `CCc1nc(SCC(=O)Nc2c(C)n(C)n(-c3ccccc3)c2=O)n[nH]1` gave a z-score of -0.584.
To `CCCCn1c(SCC(=O)Nc2ccc(OC)cc2)nc2ccc(N3CCOCC3)cc2c1=O` belongs 4.35 (active); to `CC(=O)CC1(O)C(=O)N(Cc2ccccc2)c2ccccc21` (centres undefined), 0.034.
Take `CCNC(=O)c1ccccc1NC(=O)c1cccc(S(=O)(=O)N2CCC(C)CC2)c1`: the z-score is -1.17.
To `CCOc1nc(S(=O)(=O)c2ccc(C)cc2)c(Cl)s1` belongs -0.802.
For the compound `C=CCCCCCCCCc1nc(=S)[nH][nH]1`, the z-score is 9.76 (active).
To `CCOC(=O)Cc1csc(NC(=O)c2ccc(Br)o2)n1` belongs 0.017; to `CCOc1ccc(C2c3c(oc4ccccc4c3=O)C(=O)N2CCCN2CCOCC2)cc1` (centres undefined), -0.851; to `CCn1ncc(Cl)c1C(=O)Nc1ccncc1`, -0.171.
To `CCC/C=N/NC(=O)c1[nH]c2c([N+](=O)[O-])cccc2c1C` belongs 2.02.
To `COC(=O)CSc1cnc2ccccc2n1` belongs 0.141; to `O=C(NNC(=O)c1ccccc1-n1cccc1)c1ccc(Cl)cc1Cl`, 0.632.
`O=C(c1scc2c1CCCC2)N1CCCCC1` registered a z-score of -0.475.
`CCOC(=O)C1CCCN(Cc2cccs2)C1` (centres undefined) showed a z-score of -0.137.
In turn, `CSc1nc2cc(Cl)ccc2s1` gave a z-score of -0.233.
